Results on 6 compounds are retold here after ChEMBL document CHEMBL2218924, “A broad activity screen in support of a chemogenomic map for kinase signalling research and drug discovery” (Biochem J, 2013).

The target of test [1] is T1, Protein kinase C zeta type (Homo sapiens) (UniProt Q05513).
T1 sequence (whole entry): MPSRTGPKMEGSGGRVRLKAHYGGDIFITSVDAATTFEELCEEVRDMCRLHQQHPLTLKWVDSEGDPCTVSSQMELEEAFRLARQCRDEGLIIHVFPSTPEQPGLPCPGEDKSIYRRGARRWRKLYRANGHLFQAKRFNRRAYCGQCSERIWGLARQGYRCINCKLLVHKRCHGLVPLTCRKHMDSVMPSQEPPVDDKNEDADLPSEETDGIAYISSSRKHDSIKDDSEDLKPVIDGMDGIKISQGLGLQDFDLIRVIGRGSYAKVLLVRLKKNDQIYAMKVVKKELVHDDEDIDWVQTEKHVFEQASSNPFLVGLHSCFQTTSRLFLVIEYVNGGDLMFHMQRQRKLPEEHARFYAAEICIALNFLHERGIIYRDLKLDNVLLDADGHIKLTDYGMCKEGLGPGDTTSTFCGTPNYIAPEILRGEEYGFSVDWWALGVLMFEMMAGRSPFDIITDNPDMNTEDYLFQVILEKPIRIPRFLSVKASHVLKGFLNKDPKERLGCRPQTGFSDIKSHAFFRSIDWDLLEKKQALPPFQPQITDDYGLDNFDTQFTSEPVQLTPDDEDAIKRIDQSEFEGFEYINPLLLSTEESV
The settings on record: at 1 µM.

The target in test [2] is T2, Mitogen-activated protein kinase kinase kinase 5 (Homo sapiens) (UniProt Q99683).
T2 sequence (whole entry): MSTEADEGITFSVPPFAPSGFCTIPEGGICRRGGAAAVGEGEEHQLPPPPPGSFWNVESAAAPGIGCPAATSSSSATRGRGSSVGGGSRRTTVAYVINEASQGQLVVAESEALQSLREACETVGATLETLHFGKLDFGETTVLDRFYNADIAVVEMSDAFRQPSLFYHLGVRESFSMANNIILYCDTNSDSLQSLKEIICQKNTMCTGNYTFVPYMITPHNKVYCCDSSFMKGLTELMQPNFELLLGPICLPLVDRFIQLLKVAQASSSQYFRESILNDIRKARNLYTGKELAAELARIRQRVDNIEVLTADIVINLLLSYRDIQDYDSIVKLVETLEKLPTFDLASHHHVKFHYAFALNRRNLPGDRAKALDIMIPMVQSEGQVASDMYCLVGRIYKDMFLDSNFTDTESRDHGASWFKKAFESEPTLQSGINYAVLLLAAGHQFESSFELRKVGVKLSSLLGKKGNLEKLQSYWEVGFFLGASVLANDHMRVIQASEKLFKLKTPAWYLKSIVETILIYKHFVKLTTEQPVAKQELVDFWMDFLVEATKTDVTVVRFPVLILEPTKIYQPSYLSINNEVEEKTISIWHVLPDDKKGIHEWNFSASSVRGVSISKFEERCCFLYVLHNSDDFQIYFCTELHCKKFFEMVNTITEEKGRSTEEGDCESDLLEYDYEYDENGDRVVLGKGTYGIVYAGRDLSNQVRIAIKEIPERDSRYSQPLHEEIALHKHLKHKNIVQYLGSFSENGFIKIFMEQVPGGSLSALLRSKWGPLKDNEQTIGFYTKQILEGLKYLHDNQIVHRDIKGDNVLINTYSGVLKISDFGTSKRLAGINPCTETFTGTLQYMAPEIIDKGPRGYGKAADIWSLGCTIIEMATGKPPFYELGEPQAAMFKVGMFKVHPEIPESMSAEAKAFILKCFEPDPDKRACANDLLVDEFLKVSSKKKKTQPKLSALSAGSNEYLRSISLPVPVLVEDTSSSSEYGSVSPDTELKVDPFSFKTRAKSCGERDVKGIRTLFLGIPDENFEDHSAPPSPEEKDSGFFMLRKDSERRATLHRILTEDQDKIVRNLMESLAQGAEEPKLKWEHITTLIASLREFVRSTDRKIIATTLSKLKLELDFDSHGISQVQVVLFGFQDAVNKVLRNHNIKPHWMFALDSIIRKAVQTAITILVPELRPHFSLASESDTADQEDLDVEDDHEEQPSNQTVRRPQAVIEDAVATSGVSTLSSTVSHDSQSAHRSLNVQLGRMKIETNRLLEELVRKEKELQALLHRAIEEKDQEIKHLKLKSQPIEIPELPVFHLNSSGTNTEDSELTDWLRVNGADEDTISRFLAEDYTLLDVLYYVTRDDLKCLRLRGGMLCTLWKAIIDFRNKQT
The settings on record: at 10 µM.

Test [3] has as its target Tyrosine-protein kinase ABL1 (Homo sapiens) (UniProt P00519). The settings on record: at 10 µM.
The target in test [4] is Tyrosine-protein kinase ABL2 (Homo sapiens) (UniProt P42684). The settings on record: at 1 µM.
Test [5] has the same target. The settings on record: at 10 µM.
The target in test [6] is T3, Aurora kinase A (Homo sapiens) (UniProt O14965).
T3 sequence (whole entry): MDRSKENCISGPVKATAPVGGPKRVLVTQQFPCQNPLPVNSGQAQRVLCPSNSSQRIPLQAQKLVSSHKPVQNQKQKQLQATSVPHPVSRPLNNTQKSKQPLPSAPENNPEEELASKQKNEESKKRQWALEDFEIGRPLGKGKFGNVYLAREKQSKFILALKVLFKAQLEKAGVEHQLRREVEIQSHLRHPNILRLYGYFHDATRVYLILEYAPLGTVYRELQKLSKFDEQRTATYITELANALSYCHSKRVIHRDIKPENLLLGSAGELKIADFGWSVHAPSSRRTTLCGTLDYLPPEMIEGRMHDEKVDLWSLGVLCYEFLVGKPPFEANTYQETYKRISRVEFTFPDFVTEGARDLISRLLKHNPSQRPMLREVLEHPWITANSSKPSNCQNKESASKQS
As to conditions: at 1 µM; call rule not given here.

In test [7] the target is T3, Aurora kinase A (Homo sapiens). The settings on record: at 10 µM.
In test [8] the target is Aurora kinase B (Homo sapiens) (UniProt Q96GD4). The settings on record: at 1 µM.
Sequence of Aurora kinase B (Homo sapiens) (Q96GD4 whole entry): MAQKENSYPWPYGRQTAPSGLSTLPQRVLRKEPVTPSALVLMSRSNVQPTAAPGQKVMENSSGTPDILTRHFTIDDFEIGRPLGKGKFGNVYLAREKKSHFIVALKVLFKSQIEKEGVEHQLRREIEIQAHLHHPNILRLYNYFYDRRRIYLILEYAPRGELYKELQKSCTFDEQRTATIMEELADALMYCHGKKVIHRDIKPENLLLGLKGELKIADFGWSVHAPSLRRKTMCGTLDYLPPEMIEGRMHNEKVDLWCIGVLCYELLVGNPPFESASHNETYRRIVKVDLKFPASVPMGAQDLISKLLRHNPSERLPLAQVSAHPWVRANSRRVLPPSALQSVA
Test [9] shares this target. As to conditions: at 10 µM.
Test [10] concerns the target T4, Aurora kinase C (Homo sapiens) (UniProt Q9UQB9).
T4 sequence (whole entry): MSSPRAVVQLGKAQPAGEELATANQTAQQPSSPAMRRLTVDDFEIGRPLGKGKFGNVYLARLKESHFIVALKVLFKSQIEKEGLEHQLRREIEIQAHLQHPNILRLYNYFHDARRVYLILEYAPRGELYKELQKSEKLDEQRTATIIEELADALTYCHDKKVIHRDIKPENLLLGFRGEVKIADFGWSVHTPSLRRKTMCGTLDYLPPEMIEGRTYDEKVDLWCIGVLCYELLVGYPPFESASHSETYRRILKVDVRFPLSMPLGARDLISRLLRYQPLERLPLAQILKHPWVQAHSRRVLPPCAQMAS
The settings on record: at 1 µM.

The target in test [11] is T4, Aurora kinase C (Homo sapiens). The settings on record: at 10 µM.
Test [12] deals with Tyrosine-protein kinase receptor UFO (Homo sapiens) (UniProt P30530). As to conditions: at 1 µM.
Sequence of Tyrosine-protein kinase receptor UFO (Homo sapiens) (P30530 whole entry): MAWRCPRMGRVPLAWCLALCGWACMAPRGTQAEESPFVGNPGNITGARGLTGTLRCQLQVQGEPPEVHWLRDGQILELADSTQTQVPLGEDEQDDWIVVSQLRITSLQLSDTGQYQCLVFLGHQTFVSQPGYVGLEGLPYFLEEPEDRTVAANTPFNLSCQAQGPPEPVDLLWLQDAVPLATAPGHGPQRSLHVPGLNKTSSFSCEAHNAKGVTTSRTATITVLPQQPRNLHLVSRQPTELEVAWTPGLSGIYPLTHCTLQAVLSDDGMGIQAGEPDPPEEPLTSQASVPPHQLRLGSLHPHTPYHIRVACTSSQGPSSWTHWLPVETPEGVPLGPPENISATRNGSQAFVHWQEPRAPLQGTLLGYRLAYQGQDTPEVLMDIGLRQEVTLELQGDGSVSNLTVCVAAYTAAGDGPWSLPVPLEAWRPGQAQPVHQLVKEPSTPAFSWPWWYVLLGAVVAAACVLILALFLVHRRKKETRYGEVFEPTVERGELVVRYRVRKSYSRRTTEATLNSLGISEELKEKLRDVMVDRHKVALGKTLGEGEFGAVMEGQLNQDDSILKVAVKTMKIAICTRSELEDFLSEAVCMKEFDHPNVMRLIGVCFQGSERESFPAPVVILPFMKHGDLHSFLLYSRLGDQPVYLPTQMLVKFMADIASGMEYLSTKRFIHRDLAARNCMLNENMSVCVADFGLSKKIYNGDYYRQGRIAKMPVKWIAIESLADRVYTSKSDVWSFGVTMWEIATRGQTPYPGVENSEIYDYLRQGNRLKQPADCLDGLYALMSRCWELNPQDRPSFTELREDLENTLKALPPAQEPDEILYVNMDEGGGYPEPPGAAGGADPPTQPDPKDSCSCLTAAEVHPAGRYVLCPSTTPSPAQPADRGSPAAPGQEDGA
For test [13] the target is unchanged. As to conditions: at 10 µM.
Test [14] deals with Protein-tyrosine kinase 6 (Homo sapiens) (UniProt Q13882). The settings on record: at 1 µM.
Sequence of Protein-tyrosine kinase 6 (Homo sapiens) (Q13882 whole entry, looked up): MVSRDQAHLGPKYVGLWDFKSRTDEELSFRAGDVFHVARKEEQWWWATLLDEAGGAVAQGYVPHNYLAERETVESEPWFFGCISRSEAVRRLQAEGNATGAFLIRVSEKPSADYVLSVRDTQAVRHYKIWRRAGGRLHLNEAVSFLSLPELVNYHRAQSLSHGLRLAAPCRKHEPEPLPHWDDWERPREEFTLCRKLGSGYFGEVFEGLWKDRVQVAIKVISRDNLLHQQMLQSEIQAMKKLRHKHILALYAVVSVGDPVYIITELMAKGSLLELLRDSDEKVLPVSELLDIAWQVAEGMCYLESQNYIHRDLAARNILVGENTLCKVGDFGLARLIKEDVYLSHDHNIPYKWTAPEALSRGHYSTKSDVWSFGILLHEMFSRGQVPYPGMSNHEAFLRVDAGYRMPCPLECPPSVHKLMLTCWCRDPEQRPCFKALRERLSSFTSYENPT
For test [15] the target is unchanged. As to conditions: at 10 µM.
In test [16] the target is Tyrosine-protein kinase BTK (Homo sapiens) (UniProt Q06187). As to conditions: at 1 µM.
Sequence of Tyrosine-protein kinase BTK (Homo sapiens) (Q06187 whole entry): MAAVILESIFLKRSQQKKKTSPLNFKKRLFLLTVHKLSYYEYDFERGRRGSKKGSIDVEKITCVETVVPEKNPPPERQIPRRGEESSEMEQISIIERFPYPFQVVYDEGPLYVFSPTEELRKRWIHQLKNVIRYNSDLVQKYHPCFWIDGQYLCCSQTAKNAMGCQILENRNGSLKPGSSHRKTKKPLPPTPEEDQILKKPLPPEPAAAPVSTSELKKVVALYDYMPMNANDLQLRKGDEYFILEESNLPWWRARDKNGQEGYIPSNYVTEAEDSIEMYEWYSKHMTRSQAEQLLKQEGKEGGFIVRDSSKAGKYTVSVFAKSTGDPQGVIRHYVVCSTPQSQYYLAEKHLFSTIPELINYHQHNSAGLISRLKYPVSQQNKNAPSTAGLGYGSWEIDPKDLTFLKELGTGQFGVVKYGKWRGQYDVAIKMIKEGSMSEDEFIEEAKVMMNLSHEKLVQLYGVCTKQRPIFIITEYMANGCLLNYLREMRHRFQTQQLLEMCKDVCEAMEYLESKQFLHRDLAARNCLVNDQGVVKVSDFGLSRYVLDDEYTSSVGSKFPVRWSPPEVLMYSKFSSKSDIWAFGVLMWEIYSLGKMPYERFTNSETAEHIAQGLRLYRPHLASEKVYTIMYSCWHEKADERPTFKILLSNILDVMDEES
Test [17] shares this target. As to conditions: at 10 µM.
The target in test [18] is Tyrosine-protein kinase Blk (Homo sapiens) (UniProt P51451). As to conditions: at 1 µM.
Sequence of Tyrosine-protein kinase Blk (Homo sapiens) (P51451 2-505 limits assumed): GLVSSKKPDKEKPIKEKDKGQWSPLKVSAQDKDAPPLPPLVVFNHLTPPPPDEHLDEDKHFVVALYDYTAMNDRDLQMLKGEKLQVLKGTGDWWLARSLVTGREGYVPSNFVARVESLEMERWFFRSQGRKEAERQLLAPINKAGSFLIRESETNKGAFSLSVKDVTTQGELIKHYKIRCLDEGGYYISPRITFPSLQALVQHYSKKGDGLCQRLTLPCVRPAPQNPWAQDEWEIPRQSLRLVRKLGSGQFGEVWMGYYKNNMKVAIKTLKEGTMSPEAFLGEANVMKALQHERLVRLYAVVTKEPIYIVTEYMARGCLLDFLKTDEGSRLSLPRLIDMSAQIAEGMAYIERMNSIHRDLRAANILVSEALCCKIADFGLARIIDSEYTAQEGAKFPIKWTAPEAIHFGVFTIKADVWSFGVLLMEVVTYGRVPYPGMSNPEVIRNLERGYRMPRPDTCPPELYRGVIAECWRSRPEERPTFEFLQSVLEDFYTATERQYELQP
Test [19] shares this target. As to conditions: at 10 µM.
Test [20] concerns the target Tyrosine-protein kinase ABL1 (Homo sapiens) (UniProt P00519). As to conditions: at 1 µM.

Sequence of Tyrosine-protein kinase ABL1 (Homo sapiens) (P00519 whole entry): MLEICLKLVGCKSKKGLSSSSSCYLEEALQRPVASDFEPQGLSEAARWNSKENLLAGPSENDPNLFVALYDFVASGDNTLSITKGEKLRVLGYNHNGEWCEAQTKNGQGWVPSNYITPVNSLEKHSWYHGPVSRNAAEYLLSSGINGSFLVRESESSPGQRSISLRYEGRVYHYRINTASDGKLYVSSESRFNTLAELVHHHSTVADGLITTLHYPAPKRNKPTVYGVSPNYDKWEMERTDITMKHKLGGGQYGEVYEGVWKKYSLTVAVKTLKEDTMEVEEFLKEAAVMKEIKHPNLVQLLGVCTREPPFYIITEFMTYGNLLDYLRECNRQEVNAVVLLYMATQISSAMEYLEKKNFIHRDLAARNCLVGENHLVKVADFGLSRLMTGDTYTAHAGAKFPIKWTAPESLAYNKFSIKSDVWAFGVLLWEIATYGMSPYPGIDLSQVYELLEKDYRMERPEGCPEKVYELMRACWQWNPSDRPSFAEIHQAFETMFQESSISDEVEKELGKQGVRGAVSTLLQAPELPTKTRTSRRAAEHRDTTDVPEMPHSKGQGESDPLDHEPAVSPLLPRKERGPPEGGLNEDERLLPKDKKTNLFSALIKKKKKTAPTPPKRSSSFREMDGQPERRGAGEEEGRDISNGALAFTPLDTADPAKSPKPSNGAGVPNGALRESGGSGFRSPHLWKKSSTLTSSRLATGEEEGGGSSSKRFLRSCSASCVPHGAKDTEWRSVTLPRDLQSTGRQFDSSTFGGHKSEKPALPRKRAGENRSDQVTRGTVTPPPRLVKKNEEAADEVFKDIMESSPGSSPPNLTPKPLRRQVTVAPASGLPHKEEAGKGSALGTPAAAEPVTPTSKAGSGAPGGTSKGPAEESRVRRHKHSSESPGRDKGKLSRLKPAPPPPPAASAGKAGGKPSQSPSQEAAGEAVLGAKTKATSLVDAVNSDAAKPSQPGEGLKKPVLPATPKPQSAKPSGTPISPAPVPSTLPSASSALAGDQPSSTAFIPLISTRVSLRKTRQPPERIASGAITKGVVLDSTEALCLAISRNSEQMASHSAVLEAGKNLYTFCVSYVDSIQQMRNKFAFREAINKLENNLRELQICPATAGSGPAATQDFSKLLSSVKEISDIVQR

As to `Nc1ncnc2[nH]nc(Nc3ccc(F)cc3)c12`, the residual activity in [1] is 103% (inactive); in test [2] it was 90%; in test [3] it was 28%; in [4], 70%; in test [5], 30%; in [6], 96%. Besides, the residual activity worked out at 73% in test [7]; 55% in test [8]; 22% in [9]; 80% in test [10]; 43% in [11]; 90% in test [12]. For the same compound, the residual activity in test [13] amounted to 57%; in test [14], 51%; in test [15], 19%; in test [16], 74%; in test [17], 34%; in [18], 3%. The residual activity in test [19] stood at 3%.

`COc1ccc(-c2cnc3c(-c4ccsc4)cnn3c2)cc1`: the residual activity in [2] stood at 88%; in test [20], 76%; in test [3], 97%; in test [4], 88%; in test [5] it was 94%; in test [10], 95%. Moreover, the figures for the residual activity in [11], in test [12] and in [13] were 63%, 94% and 95%, respectively.

As to `O=C1NC(=O)c2c1c1c3ccccc3[nH]c1n1cncc21`, the residual activity in test [2] was determined as 96%; in test [20] it was 80%; in test [3] it was 62%; in [4] it was 91%; in [5] it was 56%; in test [6], 14%. The residual activity is 1% in [7]; 3% in test [8]; 0% in [9]; 37% in test [10]; 12% in test [11]; 86% in test [12]. Moreover, the residual activity is 71% in test [13]; 81% in test [14]; 53% in [15]; 70% in [16]; 34% in [17]; 57% in [18]. The residual activity in test [19] was 8%.

As to `Cn1sc(=O)n(Cc2ccccc2)c1=O`, the residual activity is 92% in test [2]; 84% in test [20]; 83% in test [3]; 90% in [5]; 83% in test [6]; 91% in test [7]. The residual activity in [8] was 88%; in test [9], 66%; in [10], 76%; in test [11], 77%; in [12], 96%; in test [13], 66%. Also, the residual activity in [14] turned out to be 96%; in test [15], 95%; in test [16], 91%; in test [17], 91%.

Consider `CC(C)(C)n1nc(Cc2cccc3ccccc23)c2c(N)ncnc21`, for which the residual activity in test [1] was 103% (inactive); in test [20], 87%; in [3], 28%; in [4] it was 68%; in test [5] it was 18%; in test [6] it was 93%. Moreover, the residual activity in test [7] is 104%; in test [8] it was 130%; in test [9] it was 87%; in [10], 94%; in test [11] it was 71%; in test [12] it was 80%. For the same compound, the residual activity in [13] is 72%; in [14], 5%; in [15] it was -1%; in test [16] it was 24%; in [17], 3%; in [18], 77%. Also, the residual activity in [19] was 13%.

As to `Nc1ncnc2c1c(-c1ccc(Oc3ccccc3)cc1)cn2C1CCCC1`, the residual activity in [1] is 99% (inactive); in [2], 85%; in test [3], 6%; in [4], 80%; in test [5] it was 21%; in [6] it was 35%. Also, the residual activity in test [7] was 7%; in test [8], 43%; in test [9], 6%; in [10], 87%; in [11], 54%; in test [12] it was 58%. Also, the residual activity was 21% in test [13]; 0% in [14]; -1% in test [15]; 1% in test [16]; 1% in test [17]; 0% in test [18]. Moreover, the residual activity in [19] was determined as 0%.
